Measured values taken from PubChem BioAssay AID1671463 (Sanford-Burnham Center for Chemical Genomics, 2021).
In all, about 370,000 compounds went through this assay and about 520 (0.14%) were called active. Only a selection was taken, and actives are over-represented in it overall. A number with no mark means an inactive call. Cut-off read from the data, not from the text of the source: active = activation above about 40%; inactive = the rest.

These compounds were tested against Atrial natriuretic peptide receptor 1 (Homo sapiens) (UniProt P16066) (assay: GC-A stimulated cGMP production enhancers – HEK293 GC-A cells, cGMP TR-FRET, EC30 ANP, primary screen (AID 1671463)). Conditions: at 10 µM, hits give high values, 0% at EC30 ANP, 100% saturating ANP.
Sequence of Atrial natriuretic peptide receptor 1 (Homo sapiens) (P16066 whole entry, looked up): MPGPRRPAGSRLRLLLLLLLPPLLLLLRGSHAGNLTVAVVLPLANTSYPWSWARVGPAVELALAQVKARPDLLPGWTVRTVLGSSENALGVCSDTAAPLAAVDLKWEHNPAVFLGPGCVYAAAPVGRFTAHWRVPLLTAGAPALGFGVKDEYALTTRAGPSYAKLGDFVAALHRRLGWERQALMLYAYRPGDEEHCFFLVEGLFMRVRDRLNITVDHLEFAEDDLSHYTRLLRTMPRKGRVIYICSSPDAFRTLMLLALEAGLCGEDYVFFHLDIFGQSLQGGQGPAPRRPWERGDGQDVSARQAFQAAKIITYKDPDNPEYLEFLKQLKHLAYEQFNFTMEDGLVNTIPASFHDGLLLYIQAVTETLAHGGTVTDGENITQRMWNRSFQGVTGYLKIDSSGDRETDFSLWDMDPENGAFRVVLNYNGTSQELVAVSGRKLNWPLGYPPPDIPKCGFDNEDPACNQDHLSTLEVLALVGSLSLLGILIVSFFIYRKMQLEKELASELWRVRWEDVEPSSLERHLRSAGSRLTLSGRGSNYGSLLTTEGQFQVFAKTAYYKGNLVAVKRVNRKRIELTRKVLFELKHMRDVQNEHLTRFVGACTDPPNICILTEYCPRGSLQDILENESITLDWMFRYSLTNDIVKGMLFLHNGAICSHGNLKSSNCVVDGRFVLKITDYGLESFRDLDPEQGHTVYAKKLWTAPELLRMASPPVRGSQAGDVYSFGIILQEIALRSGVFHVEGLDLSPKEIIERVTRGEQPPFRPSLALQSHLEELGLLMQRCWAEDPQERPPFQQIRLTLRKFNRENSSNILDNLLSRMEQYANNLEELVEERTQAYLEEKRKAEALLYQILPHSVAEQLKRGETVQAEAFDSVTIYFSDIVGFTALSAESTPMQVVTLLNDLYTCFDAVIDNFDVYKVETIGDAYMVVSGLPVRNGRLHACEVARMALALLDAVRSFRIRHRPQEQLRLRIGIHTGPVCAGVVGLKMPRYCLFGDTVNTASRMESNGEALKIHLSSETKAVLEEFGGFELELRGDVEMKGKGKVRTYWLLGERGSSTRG

Point of comparison: `O=C1CC[C@@H](COc2ccc3[nH]cc(-c4ccccc4)c3c2-c2ccccc2)N1`, activation 2.69%. Against it:
- COc1ccc([N+](=O)[O-])cc1NC(=O)CC1SC(=Nc2cccc(C)c2C)N(/N=C(\C)c2ccc(C)cc2)C1=O (stereo not given) — lower, 0.41%
- Cc1ccc(NS(=O)(=O)c2ccc(-c3coc(C)n3)cc2)c(C)c1 — higher, 4.2%
- C=CCOc1ccc(/C=N/NC(=O)C(C)Sc2ccccn2)cc1OCC (stereo not given) — lower, 1.12%
- C#CCOc1ccccc1/C=C1/C(=O)ON=C1C — higher, 25.7%
- C=CCOc1ccc(/C=N/n2cncn2)cc1OC — higher, 7.58%
- Cc1ccc(N2C(=O)C3C4C=CC(CC4)C3C2=O)cc1Cl (stereo not given) — higher, 2.95%
- CN(CC(=O)Nc1c(Cl)cccc1Cl)C(=O)c1ccncc1 — higher, 3.63%
- C=C1CCN([C@H](C(=O)NCc2cc(OC)c(OC)c(OC)c2)C(C)C)S(=O)(=O)c2ccccc21 — higher, 4.37%
- CCCC(C(=O)N1CCOCC1)N1C(=O)C2C3C=CC(C3)C2C1=O (stereo not given) — lower, 2.35%
- O=C(Nc1cccc(Br)c1)C1CC(=O)N(C2CCCC2)C1 (stereo not given) — lower, 0.08%
- Cc1cccc(NC(=O)C2CCCN2S(=O)(=O)c2ccc(F)cc2)c1C (stereo not given) — lower, 0.56%
- CCC(=O)Nc1c(C)n[nH]c1C — lower, -1.11%
- COc1cc(F)c(C2=CC(=O)CC(C)(C)C2)cc1F — lower, 0.01%
- COC(=O)Cc1ccc(OC(=O)C2CCN(S(=O)(=O)c3ccc(OC)c(OC)c3)CC2)cc1 — higher, 3.18%
- COC(=O)c1cn(C)c2ccc(S(=O)(=O)N3CC(C)CC(C)C3)cc2c1=O (stereo not given) — lower, -6.76%
- O=C(Cn1nnc(-c2ccc3c(c2)OCO3)n1)NCc1ccco1 — lower, -5.64%
- Cc1nc(CNc2ncnc3ccc(-c4ccc5c(c4)OCO5)cc23)cs1 — higher, 5.54%
- Cc1ccc(NC(=O)CN(C)C(=O)COC(=O)C(C)(C)Oc2ccc(Cl)cc2)cc1 — lower, -1.24%
- CCn1nc(C(=O)NNC(=O)C2CSC3(C)CCC(=O)N23)c2ccccc2c1=O (stereo not given) — lower, -1.32%
- Cc1cc(C)c(C#N)c(SCS(=O)c2ccc(C(C)(C)C)cc2)n1 (stereo not given) — higher, 4.18%
- CCc1c(C)[nH]c(=S)c(C#N)c1C — lower, 2.4%
- CC(=O)c1c(C)[nH]c(=S)c(C#N)c1-c1ccc(F)cc1 — higher, 5.29%
- COC(=O)Nc1ccc(S(=O)(=O)N2CCN(CCN3C(=O)C4C5C=CC(C5)C4C3=O)CC2)cc1 (stereo not given) — lower, -1.89%
- Cc1cc(=O)n2nc(N3CCC(C(=O)Nc4c(F)c(F)c(F)c(F)c4F)CC3)sc2n1 — lower, 0.6%
- CC(C)c1cc(C(N)=O)c(NC(=O)c2cccc(COc3ccc(Br)cc3)c2)s1 — lower, -1.61%
- O=C(CN1C2CCC1CC(NC(=O)C1CC1)C2)NCc1ccccc1 (stereo not given) — lower, 0.13%
- COc1ccccc1CNC(=O)CSc1nc(=O)n(Cc2ccncc2)c2c1CCC2 — higher, 2.8%
- CC(C)C[C@H](NC(=O)[C@@H]1O[C@H]1C(=O)O)C(=O)NCCCCN=C(N)N — higher, 2.77%
- C[C@H](NS(=O)(=O)c1ccc(Cl)cc1)C(=O)OCC(=O)N1CCOCC1 — higher, 7.01%
- Nc1ccc(N=Nc2ccccc2Cl)c(N)n1 — higher, 38.8%
- CCN(CC)S(=O)(=O)c1ccc(CNC(=O)CN2C(=O)NC3(CCc4ccccc43)C2=O)cc1 (stereo not given) — lower, -0.1%
- O=C(O)CCSc1nnc(-c2ccccc2)n1-c1ccccc1 — higher, 4.68%
- C[C@@H](O)c1nc2ccccc2n1N — lower, 1.42%
- Cc1noc(C)c1COc1cccc(C(=O)Nc2cccnc2)c1 — lower, -4.16%
- COCc1c(C(=O)OCc2c(C)noc2C)oc2ccccc12 — lower, 2.41%
- CCCCOc1ccc(N(CC(=O)NCC2CCCO2)C(=O)CCC(=O)Nc2cc(C)ccn2)cc1 (stereo not given) — lower, 0.77%
- CSc1sc(C(=O)NNC(=O)c2ccc(Cl)cc2)c2c1C=CCC2 — lower, -1.84%
- Cc1cc(NC(=O)CS(=O)(=O)c2cn(C)c3ccccc23)no1 — lower, 1.25%
- CC(=O)c1ccc(S(=O)(=O)NC2CC(=O)N(c3ccc4c(c3)OCCO4)C2)cc1 (stereo not given) — higher, 4.47%
- Cc1ccn(-c2cccc(-n3ccc(C)n3)n2)n1 — higher, 5.87%
- CCCCOc1ccc(NC(=O)[C@@H]2CCCN2C(=O)C2CCN(S(=O)(=O)c3ccc(C)cc3)CC2)cc1 — lower, 2.31%
- O=C(Nc1ccon1)c1nc[nH]c1C(=O)NCc1ccccc1 — lower, -0.12%
- NC(N)=NCCCc1cn(CC(=O)N2CCNCC2)nn1 — lower, -2.97%
- Cc1oc2cc3oc(=O)ccc3cc2c1C — lower, -1.91%
- CC(C)Oc1ccc(C(CC(=O)N2CCOCC2)C(C)C)cc1 (stereo not given) — lower, -1.14%
- O=C(CSc1nnc(-c2ccncc2)o1)Nc1cccc(Cl)c1 — lower, -5.53%
- O=C(CSc1nnc(-c2ccncc2)o1)NCc1ccc(Cl)cc1 — lower, -2.38%
- O=[N+]([O-])c1ccc(CN2CC(N3CC=CC3)CS2(=O)=O)cc1 (stereo not given) — lower, 0.5%
- Nc1c(N(CCO)C(=O)C2CCCCC2)c(=O)[nH]c(=O)n1Cc1ccccc1 — lower, -4.4%
- CC(NC(=O)COc1ccc(-c2ccccc2)cc1)C1CCCO1 (stereo not given) — higher, 3.26%
- COC(=O)CN1C(=O)[C@H]2[C@@H](C3CC3)N3C(=O)CN(Cc4ccc(-c5ccccc5)cc4)C(=O)[C@@]3(Cc3ccccc3)[C@H]2C1=O — higher, 4.81%
- O=C(CSc1nc2ccccc2n1Cc1ccccc1)NNC(=S)Nc1ccccc1 — lower, 0.91%
- O=S(=O)(Nc1ccc(-c2ccc(N3CCOCC3)nn2)cc1)c1cc(Cl)ccc1Cl — lower, 0.58%
- COc1cc(NC(=O)c2ccc(CNc3c(N4CCCC4)c(=O)c3=O)cc2)cc(OC)c1OC — lower, -2.1%
- Fc1ccc2c(c1)C(c1cccnc1)=NNC(c1cccs1)=N2 — lower, -28.1%
- [O-][n+]1c2c(nn1-c1ccc(Cl)c(Cl)c1)-c1nonc1CC2 — higher, 9.72%
- C=CCOc1ccc(Cl)cc1CNCCCN1CCOCC1 — lower, -6.85%
- O=C1C=C(c2ccnc3cc(Cl)ccc23)C[C@@H](c2ccc3c(c2)OCO3)C1 — lower, 0.61%
- CC(C)CCSc1ncnc2c1oc1nc3c(cc12)COC(C)(C)C3 — lower, -1.1%
- CCOc1ccc(NC(=O)CSc2ncnc3c2sc2ccccc23)cc1 — higher, 38.7%
- CN1CCC(=NNC(=O)CN(c2cccc(Cl)c2)S(C)(=O)=O)CC1 — lower, 0.89%
- CCCCCn1c(SCCC(C)C)nc2c1c(=O)[nH]c(=O)n2C — lower, 1.84%
- COc1ccc2occ(C(=O)c3ccc(N=C(C)N(C)C)cc3)c2c1 — lower, -4.34%
- Cc1nn(Cc2ccccc2)c(C)c1C(=O)N1CCN(CC(=O)Nc2ccccc2Cl)CC1 — higher, 4.37%
- CN(C)CCN=c1cc(-c2ccccc2)oc2ccc(Cl)cc12 — lower, 1.39%
- COc1ccc(C(CC(=O)c2ccccc2)S(=O)(=O)c2ccccc2)cc1 (stereo not given) — lower, -10.5%
- O=C(c1ccc(F)c(S(=O)(=O)N2CCOCC2)c1)N(CCc1ccccc1)Cc1ccccc1 — lower, -3.51%
- O=C(CN1C(=O)c2ccc([N+](=O)[O-])cc2C1=O)Nc1nnc(C2CC2)s1 — higher, 5.52%
- COc1ccc(NC(=O)C(CC(C)C)NC(=O)C2CCC(C)CC2)cc1 (stereo not given) — lower, -0.39%
- CCOC(=O)N1CCN(C(=O)CSc2nnc(-c3c[nH]c4ccccc34)n2CCOC)CC1 — lower, -1.3%
- CCNC(=O)N1CCN(S(=O)(=O)c2ccc3c(c2)OCCCO3)CC1 — lower, -0.67%
- O=C(CCC1CCCN(Cc2ccc(O)c(Cl)c2)C1)NCc1ccccc1F (stereo not given) — higher, 3.25%
- COc1ccc2cc(C(=O)O)n(CC(=O)c3ccccc3)c2c1 — lower, -0.02%
- CC(=O)OCCN1CCCC12CCC(c1ccccc1)CC2 (stereo not given) — higher, 4.33%
- COc1ccc(CCNC(=O)COc2ccc3c(c2)OCO3)cc1 — lower, -3.12%
- NC(=O)C1=C[C@H](c2csc3ccccc23)C[C@H](OCc2ccc(CO)cc2)O1 — lower, -0.65%
- CC(C)COC(=O)n1c(=O)oc2ccc(S(=O)(=O)N3CCCCC3)cc21 — lower, 0.62%
- CCOc1ccc2nc(Cl)c(C3CC(c4ccccc4)=NN3C(=O)c3cccs3)cc2c1 (stereo not given) — lower, 1.83%
- COc1ccc(C2CC(c3cccc(OC)c3)=NN2c2ccc(S(N)(=O)=O)cc2)cc1 (stereo not given) — higher, 6.44%

In the case of `C#CCOc1ccc(/C=C2/C(=O)ON=C2C)cc1OCC`, the activation is reported as 43.3% (active).
With `C=CCOc1ccc(/C=C2/C(=O)ON=C2C)cc1OCC` the activation was 41% (active).
`c1coc(CCNc2ncnc3ccc(-c4ccc5c(c4)OCO5)cc23)c1` was tested, and the activation was 43.1% (active).
In the case of `CCOC(=O)c1c(C)[nH]c(=S)c(C#N)c1-c1ccccc1`, the activation is reported as 49.5% (active).
For `Cc1noc(C)c1COC(=O)COc1ccc(-c2ccccc2)cc1`, the activation was 42% (active).
With `O=C(COC(=O)CSc1nnc(-c2ccc(Cl)cc2)o1)Nc1cc(Cl)cc(Cl)c1` the activation was 60.5% (active).
In the case of `O=C1/C(=C\c2ccc([N+](=O)[O-])cc2)CS(=O)(=O)C/C1=C/c1ccc([N+](=O)[O-])cc1`, the activation is reported as 43.4% (active).
In the case of `CC1(C)Cc2nc3sc4c(SCC(=O)NC(c5ccccc5)c5ccccc5)ncnc4c3cc2CO1`, the activation is reported as 52.8% (active).
In the case of `COc1ccc(C2CC(c3ccccc3)=NN2C(=O)c2ccc(Cl)c([N+](=O)[O-])c2)cc1` (stereo not given), the activation is reported as 69.5% (active).
`O=C1C=CC(=O)N1c1ccc(N2CCCCC2)cc1` was tested, and the activation was 50.5% (active).
